# Calls of active or inactive are those of the source.
# Assay: small-molecule microarray binders of probe aCHRDL2, primary screen, biochemical, biotinylated probe, 635/667 nm fluorescence (AID 1100)
# Conditions: higher = more signal
row,Compound,composite z-score
1,COCCOC(=O)N1C(=O)[C@@]2(c3cc(C#CC4(O)CCCCCC4)ccc31)[C@H](C(=O)N1CCN(c3ncccn3)CC1)[C@H]1C(=O)O[C@H](c3ccccc3)[C@H](c3ccccc3)N1[C@@H]2c1ccccc1OCCO,-0.113
2,CCCC=C(CCC)[C@@H](NC(=O)CCc1ccccc1)c1ccc(C(F)(F)F)cc1,0.995
3,CC(C)[C@H]1NC(=O)[C@@]23C(=O)N[C@@H](Cc4ccccc4)C2[C@H](C)[C@@]2(C)O[C@H]2C3/C=C/CCC/C=C/CNC(=O)[C@H](Cc2ccccc2)NC1=O (some centres undefined),-0.32
4,CCCCNC(=O)c1ccc(C#C[Si](C(C)C)(C(C)C)C(C)C)c(OC(C)=O)c1,-0.539
5,C=C(/C(=C/C[C@H](OC(=O)c1ccncc1)c1ccccc1OCCO)c1cnc2ccccc2c1)C(C)C,0.37
6,COc1cc(NN2C(C(O)c3cc(OC)c(OC)c(OC)c3)C=CC3C(=O)N(c4ccccc4)C(=O)C32)cc(OC)c1OC (centres undefined),0.561
7,COC(=O)[C@@]1(Cc2ccccc2)[C@H]2c3cc(C(=O)N4CCCC4)n(CCSCCO)c3C[C@H]2CN1C(=O)c1ccccc1,1.2
8,COCCOC(=O)N1C(=O)[C@@]2(c3cc(C#Cc4ccc(OC)cc4)ccc31)[C@H](c1ccc(OCCO)cc1)N1[C@H](c3ccccc3)[C@H](c3ccccc3)OC(=O)[C@H]1[C@@H]2C(=O)Nc1nc2ccccc2s1,0.533
9,COCCOC(=O)N1C(=O)[C@@]2(c3cc(C#CCC(C(=O)OC)C(=O)OC)ccc31)[C@H](c1ccc(O)cc1)N1[C@H](c3ccccc3)[C@H](c3ccccc3)OC(=O)[C@H]1[C@@H]2C(=O)NC[C@H](O)c1ccccc1,0.181
10,CCCCCCCCCCC(O)C1C=CC2C(=O)N(c3ccccc3)C(=O)C2N1Nc1ccccc1F (centres undefined),0.973
11,COc1ccc(C(O)C2C=CC3C(=O)N(c4ccccc4)C(=O)C3N2Nc2ccc(C(C)C)cc2)c2ccccc12 (centres undefined),0.942
12,O=C1C2C=CC(C(O)c3cc(C(F)(F)F)cc(C(F)(F)F)c3)N(Nc3ccccc3F)C2C(=O)N1c1ccccc1 (centres undefined),1.03
13,C=C(CCCC)C(=O)CC[C@@H](OC(=O)c1cccnc1)c1ccc(OCCO)cc1,-0.266
14,C=C(/C(=C/C[C@@H](OC(=O)c1ccncc1)c1cccc(OCCO)c1)c1cnc2ccccc2c1)C(C)C,0.415
15,CC(C)CNC(=O)[C@@]1(c2ccc([N+](=O)[O-])cc2)CC(=O)N(C2CCCCC2)[C@@H]1c1ccc(CO)cc1,0.453
16,C[C@]1(C(=O)O)c2ccccc2C(=O)N(Cc2ccc(OC(F)(F)F)cc2)[C@H]1c1ccc(CO)cc1,1.01
17,C=C(COC)C(=O)CC[C@H](OC(=O)c1cccnc1)c1ccc(CO)o1,-0.686
18,COCCOC(=O)N1C(=O)[C@@]2(c3cc(C#CCC(C(=O)OC)C(=O)OC)ccc31)[C@H](C(=O)NC[C@H](O)c1ccccc1)[C@H]1C(=O)O[C@H](c3ccccc3)[C@H](c3ccccc3)N1[C@@H]2c1ccc(O)cc1,0.521
19,Cc1cccc([C@H]2C[C@H]3C(Br)=C[C@@H]2C(=O)[C@]32CO2)c1,-0.0607
20,C=CCC(OC(C)=O)[C@@H]1[C@@H](N(Cc2ccc(-c3cccc(C(F)(F)F)c3)o2)C(=O)c2cccc3ccccc23)c2cc(OCCCO)ccc2N1C(=O)Cc1ccc(OC)cc1 (some centres undefined),0.107
21,CC(C)C[C@@H]1NC(=O)[C@@]23C(=O)N[C@@H](Cc4ccccc4)C2[C@H](C)[C@@]2(C)O[C@H]2C3/C=C/C/C=C\CNC(=O)[C@@H](C)NC1=O (some centres undefined),-0.601
22,CCOC(=O)C1=CCN(S(=O)(=O)c2ccc(C)cc2)C1c1ccccc1 (centres undefined),0.221
23,COCCOC(=O)N1C(=O)[C@@]2(c3ccccc31)[C@H](c1ccccc1OCCO)N1[C@H](c3ccccc3)[C@H](c3ccccc3)OC(=O)[C@H]1[C@@H]2C(N)=O,0.74
24,C=C(COC)C(=O)CC[C@@H](OC(=O)c1cccnc1)c1ccccc1OCCO,0.647

# Assay: splicing luciferase reporter signal modulators, primary screen, spliceosome inhibition project, cell-based, HEK293, splice +/- reporter (AID 1101);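 note: HEK293 cells carrying a splicing-competent luciferase reporter gene; test concentration not given here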
# Conditions: luminescence, 24 h, higher = more signal, called active from +8 up or from −8 down
row,Compound,z-score
1,[N-]=[N+]=Nc1ccccc1C[C@]1(C(=O)O)N=C(c2ccc(OCCCO)cc2)O[C@H]1c1ccccc1,-0.918 (inactive)
2,CN1C(=O)[C@@]2(Cc3ccccc3)N=C(c3ccc(OCCCO)cc3)O[C@H]2c2ccccc21,-0.528 (inactive)
3,NC(=O)[C@@H]1[C@H]2C(=O)O[C@H](c3ccccc3)[C@H](c3ccccc3)N2[C@H](c2ccc(OCCO)cc2)[C@@]12C(=O)Nc1ccc(C#CCCO)cc12,1.02 (inactive)
4,Cc1ccc(S[C@]2(C(=O)NC(C)C)CC(=O)N(Cc3ccccc3Cl)[C@@H]2c2ccc(CO)cc2)cc1,-0.864 (inactive)
5,CC(C)=CCCC(C)=CC(O)C1C=CC2C(=O)N(c3ccccc3)C(=O)C2N1Nc1ccccc1F (centres undefined),-0.652 (inactive)
6,COc1cc2c(cc1OC)CN(C(=O)[C@@H]1[C@H]3C(=O)O[C@H](c4ccccc4)[C@H](c4ccccc4)N3[C@H](c3ccc(O)cc3)[C@@]13C(=O)Nc1ccc(C#CCCO)cc13)CC2,-0.117 (inactive)
7,COc1cc(NN2C(C(O)C3CCCCC3)C=CC3C(=O)N(C)C(=O)C32)cc(OC)c1OC (centres undefined),1.1 (inactive)
8,CC(C)C(CO)N1C(=O)[C@@H]2[C@H]3C(=O)OCC=C[C@H]3OC23C=CCN(C(C)(C)C)C(=O)[C@@H]13 (some centres undefined),0.454 (inactive)
9,COC(=O)[C@@]1(Cc2ccc(OC)cc2)[C@H]2c3cc(C(=O)N4CCCC4)n(Cc4ccc(S(C)(=O)=O)cc4)c3C[C@H]2CN1C(=O)c1ccccc1,0.699 (inactive)
10,CCCNC(=O)[C@@]1(Sc2ccc(C)cc2)CC(=O)N(C2CCCCC2)[C@@H]1c1ccc(CO)cc1I,-0.703 (inactive)
11,CO[C@H]1O[C@H](CO)[C@@H](OC(=O)Nc2ccc(C#N)cc2)[C@@H]2OC(=O)[C@H](Cc3cccc(Br)c3)C/C=C/C[C@@H](Cc3cccc(Br)c3)C(=O)O[C@@H]12,1.5 (inactive)
12,COCCOC(=O)N1C(=O)[C@@]2(c3cc(C#CC4(O)CCCCCC4)ccc31)[C@H](C(=O)N1CCN(c3ncccn3)CC1)[C@H]1C(=O)O[C@H](c3ccccc3)[C@H](c3ccccc3)N1[C@@H]2c1ccccc1OCCO,-0.278 (inactive)
13,CCCC=C(CCC)[C@@H](NC(=O)CCc1ccccc1)c1ccc(C(F)(F)F)cc1,-1.57 (inactive)
14,CC(C)[C@H]1NC(=O)[C@@]23C(=O)N[C@@H](Cc4ccccc4)C2[C@H](C)[C@@]2(C)O[C@H]2C3/C=C/CCC/C=C/CNC(=O)[C@H](Cc2ccccc2)NC1=O (some centres undefined),0.286 (inactive)
15,CCCCNC(=O)c1ccc(C#C[Si](C(C)C)(C(C)C)C(C)C)c(OC(C)=O)c1,-0.831 (inactive)
16,C=C(/C(=C/C[C@H](OC(=O)c1ccncc1)c1ccccc1OCCO)c1cnc2ccccc2c1)C(C)C,0.82 (inactive)
17,COc1cc(NN2C(C(O)c3cc(OC)c(OC)c(OC)c3)C=CC3C(=O)N(c4ccccc4)C(=O)C32)cc(OC)c1OC (centres undefined),0.269 (inactive)
18,COC(=O)[C@@]1(Cc2ccccc2)[C@H]2c3cc(C(=O)N4CCCC4)n(CCSCCO)c3C[C@H]2CN1C(=O)c1ccccc1,-0.393 (inactive)

row,Compound,z-score
1,COCCOC(=O)N1C(=O)[C@@]2(c3cc(C#Cc4ccc(OC)cc4)ccc31)[C@H](c1ccc(OCCO)cc1)N1[C@H](c3ccccc3)[C@H](c3ccccc3)OC(=O)[C@H]1[C@@H]2C(=O)Nc1nc2ccccc2s1,-0.697 (inactive)
2,COCCOC(=O)N1C(=O)[C@@]2(c3cc(C#CCC(C(=O)OC)C(=O)OC)ccc31)[C@H](c1ccc(O)cc1)N1[C@H](c3ccccc3)[C@H](c3ccccc3)OC(=O)[C@H]1[C@@H]2C(=O)NC[C@H](O)c1ccccc1,0.579 (inactive)
3,CCCCCCCCCCC(O)C1C=CC2C(=O)N(c3ccccc3)C(=O)C2N1Nc1ccccc1F (centres undefined),1.25 (inactive)
4,COc1ccc(C(O)C2C=CC3C(=O)N(c4ccccc4)C(=O)C3N2Nc2ccc(C(C)C)cc2)c2ccccc12 (centres undefined),0.48 (inactive)
5,O=C1C2C=CC(C(O)c3cc(C(F)(F)F)cc(C(F)(F)F)c3)N(Nc3ccccc3F)C2C(=O)N1c1ccccc1 (centres undefined),0.537 (inactive)
6,C=C(CCCC)C(=O)CC[C@@H](OC(=O)c1cccnc1)c1ccc(OCCO)cc1,2.51 (inactive)
7,C=C(/C(=C/C[C@@H](OC(=O)c1ccncc1)c1cccc(OCCO)c1)c1cnc2ccccc2c1)C(C)C,-0.537 (inactive)
8,CC(C)CNC(=O)[C@@]1(c2ccc([N+](=O)[O-])cc2)CC(=O)N(C2CCCCC2)[C@@H]1c1ccc(CO)cc1,-0.472 (inactive)
9,C[C@]1(C(=O)O)c2ccccc2C(=O)N(Cc2ccc(OC(F)(F)F)cc2)[C@H]1c1ccc(CO)cc1,0.524 (inactive)
10,C=C(COC)C(=O)CC[C@H](OC(=O)c1cccnc1)c1ccc(CO)o1,0.591 (inactive)
11,COCCOC(=O)N1C(=O)[C@@]2(c3cc(C#CCC(C(=O)OC)C(=O)OC)ccc31)[C@H](C(=O)NC[C@H](O)c1ccccc1)[C@H]1C(=O)O[C@H](c3ccccc3)[C@H](c3ccccc3)N1[C@@H]2c1ccc(O)cc1,0.556 (inactive)
12,Cc1cccc([C@H]2C[C@H]3C(Br)=C[C@@H]2C(=O)[C@]32CO2)c1,-0.517 (inactive)
13,C=CCC(OC(C)=O)[C@@H]1[C@@H](N(Cc2ccc(-c3cccc(C(F)(F)F)c3)o2)C(=O)c2cccc3ccccc23)c2cc(OCCCO)ccc2N1C(=O)Cc1ccc(OC)cc1 (some centres undefined),-0.57 (inactive)
14,CC(C)C[C@@H]1NC(=O)[C@@]23C(=O)N[C@@H](Cc4ccccc4)C2[C@H](C)[C@@]2(C)O[C@H]2C3/C=C/C/C=C\CNC(=O)[C@@H](C)NC1=O (some centres undefined),-1.34 (inactive)
15,CCOC(=O)C1=CCN(S(=O)(=O)c2ccc(C)cc2)C1c1ccccc1 (centres undefined),-0.377 (inactive)
16,COCCOC(=O)N1C(=O)[C@@]2(c3ccccc31)[C@H](c1ccccc1OCCO)N1[C@H](c3ccccc3)[C@H](c3ccccc3)OC(=O)[C@H]1[C@@H]2C(N)=O,-2.08 (inactive)
17,C=C(COC)C(=O)CC[C@@H](OC(=O)c1cccnc1)c1ccccc1OCCO,0.591 (inactive)

# From PubChem BioAssay
